Records with an inconclusive call do not appear. Activity calls are given as the source filed them. Unless noted, calls follow the shape of the dose curve; as a rule, active = well fitted curve in the direction sought with a large enough effect; inconclusive = small, poorly fitted or top-dose-only effect, or another doubt; inactive = no such curve, though single readings can be large; an effect the other way counts as inactive or inconclusive.

Assay [1] has as its target Transient receptor potential cation channel subfamily V member 1 (Homo sapiens) (UniProt Q8NER1). The assay is described as follows: HTS Assay for Compounds that Act as Enhancers of the Vanilloid Receptor 1 (AID 488979). Also: 0% is about no effect. The essentials:
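TRPV1-expressing cells loaded with Fluo-8 calcium dye; compounds added and calcium influx read kinetically for 3 min (agonist phase), then capsaicin at EC20 added and read 2 min more for enhancement. Fluorescence ex 480/em 520 nm.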

Assay [2] addresses Thyrotropin receptor (Homo sapiens) (UniProt P16473). The assay is described as follows: qHTS Assay for Antagonists of the Thyroid Stimulating Hormone Receptor (AID 488980). Also: series mostly up to about 58 µM; 0% is about no effect. The essentials:
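Inhibition of TSH-stimulated cAMP accumulation was quantified by homogeneous time-resolved FRET in TSHR-transfected HEK293 cells. Agonist: TSH, 4 nM final (EC80).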

Assay [3] deals with D(1A) dopamine receptor (Homo sapiens) (UniProt P21728). In words: HTS Assay for Allosteric Agonists of the Human D1 Dopamine Receptor: Primary Screen for Agonists (AID 488981). Also: 0% is about no effect. Put shortly: (§1)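 Tetracycline-induced HEK293 T-REx cells force-coupled to calcium signalling were incubated overnight at 30 C and dye-loaded at room temperature. Calcium flux over 180 s after compound addition flagged agonists; a further 180 s read after EC20 dopamine flagged potentiators.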
Sequence of D(1A) dopamine receptor (Homo sapiens) (P21728 whole entry, looked up): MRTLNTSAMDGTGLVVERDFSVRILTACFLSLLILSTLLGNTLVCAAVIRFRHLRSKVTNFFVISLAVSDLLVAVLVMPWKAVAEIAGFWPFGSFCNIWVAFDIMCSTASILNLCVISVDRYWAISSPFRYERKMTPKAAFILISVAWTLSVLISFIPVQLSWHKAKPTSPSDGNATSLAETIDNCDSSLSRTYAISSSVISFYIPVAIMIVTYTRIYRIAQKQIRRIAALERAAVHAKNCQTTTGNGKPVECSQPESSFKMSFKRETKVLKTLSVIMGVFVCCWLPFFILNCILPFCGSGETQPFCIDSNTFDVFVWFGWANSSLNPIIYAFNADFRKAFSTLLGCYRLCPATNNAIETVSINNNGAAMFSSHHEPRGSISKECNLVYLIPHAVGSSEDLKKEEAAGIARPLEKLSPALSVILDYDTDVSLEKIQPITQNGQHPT

Assay [4] has the same target. In words: HTS Assay for Allosteric Agonists of the Human D1 Dopamine Receptor: Primary Screen for Potentiators (AID 488982). Also: 0% is about no effect. The essentials: as §1
Assay [5] shares this target. In words: HTS Assay for Allosteric Agonists of the Human D1 Dopamine Receptor: Primary Screen for Antagonists (AID 488983).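 Also: calcium flux response to an EC80 dopamine challenge measured with no-wash dye; % is scaled to controls: 0 for no effect and ±100 for the full control effect; nearly all actives have a fitted effect of over 65% in size.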 Put shortly:
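Cells are induced with tetracycline and incubated overnight at 30 C, then loaded with calcium dye for 30 to 90 minutes at room temperature. Compound addition is followed by a 180 s read, then an EC80 dopamine addition and another 180 s read.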

The target in assay [6] is Thyrotropin-releasing hormone receptor (Homo sapiens) (UniProt P34981). The assay is described as follows: qHTS for Small Molecule Agonists and Allosteric Enhancers of Human TRH Receptor: Validation Screen for Agonists (AID 493127;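 active = calcium activation more than 3 SD above the typical response in the agonist read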;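 also: intracellular calcium rise by fluo-8 fluorescence before TRH EC20 addition; 0% is about no effect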). The note with it: TRH receptor agonist cell assay; at 2 µM; stronger effect = higher value. Put shortly: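 Cells 2000/well, 10% FCS, 18 h 33.5C/5% CO2 → fluo-8 Ca dye, RT 30 min–1.5 h → FDSS baseline 10 × 1 s → compound added → 230 cycles (1 s/cycle) agonist mode. TRH controls.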
Sequence of Thyrotropin-releasing hormone receptor (Homo sapiens) (P34981 whole entry, looked up): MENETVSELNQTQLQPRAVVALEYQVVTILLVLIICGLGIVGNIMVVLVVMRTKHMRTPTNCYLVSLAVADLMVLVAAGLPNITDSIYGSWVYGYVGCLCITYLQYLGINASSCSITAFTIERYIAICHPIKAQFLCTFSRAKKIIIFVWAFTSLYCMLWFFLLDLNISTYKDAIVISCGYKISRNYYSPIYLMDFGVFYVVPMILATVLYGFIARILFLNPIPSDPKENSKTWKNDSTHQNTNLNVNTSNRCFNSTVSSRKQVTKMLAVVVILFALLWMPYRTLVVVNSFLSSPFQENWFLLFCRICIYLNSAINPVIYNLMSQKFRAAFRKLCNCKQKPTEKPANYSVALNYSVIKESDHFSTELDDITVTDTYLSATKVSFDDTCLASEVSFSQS
On the technique in general: In qHTS, concentration-response curves come from the screen itself.

Assay [7] concerns the target Galactokinase (Homo sapiens) (UniProt P51570). The assay is described as follows: qHTS Validation Assay for Inhibitors of Human Galactokinase (GALK) (AID 493189). Also: 0% is about no effect. Put shortly:
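Enzyme activity is inferred from ATP consumption: human GALK phosphorylates galactose (100 uM) using 35 uM ATP for 1 h at room temperature, and luciferase-based Kinase-Glo Plus reports unconsumed ATP.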

Assay [8] deals with Peptidyl-prolyl cis-trans isomerase NIMA-interacting 1 (Homo sapiens) (UniProt Q13526). The assay is described as follows: qHTS Validation Assay to Find Inhibitors of Pin1 (AID 504536; active = well fitted inhibition curve with a large enough effect in the polarisation, with a control signal flat, not every such curve was filed as active; the % refers to the polarisation; also: potency is read from the fitted curve at half-maximal effect). Put shortly: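 Fluorescence polarization competition: compounds (titration) displace HiFluor-488-labeled Pin1-1b peptide from Pin1 (0.3 uM final) in pH 7.5 HEPES buffer with DTT, 10 min at room temperature; %Activity normalized to no-enzyme wells, curves fitted.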
Sequence of Peptidyl-prolyl cis-trans isomerase NIMA-interacting 1 (Homo sapiens) (Q13526 whole entry, looked up): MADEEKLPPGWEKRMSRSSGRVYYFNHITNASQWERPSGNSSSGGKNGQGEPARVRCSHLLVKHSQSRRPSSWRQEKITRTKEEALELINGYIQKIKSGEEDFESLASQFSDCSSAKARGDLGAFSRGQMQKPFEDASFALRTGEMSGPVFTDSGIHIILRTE

The target of assay [9] is Phosphoglycerate kinase, glycosomal (Trypanosoma brucei brucei) (UniProt P07378). The assay is described as follows: qHTS Validation Assay to Find Inhibitors of Phosphoglycerate Kinase (AID 504547).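 Also: control wells lack PGK and mark full inhibition.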 Put shortly: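 Substrate/PGK mix plus compound; reaction started with GAPDH (100nM final) to form 1,3-BPG; 60 min RT; Kinase-Glo Plus 10 min; luminescence. TEA 100mM pH 7.6, MgCl2 5mM, Tween-20 0.01%.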
Sequence of Phosphoglycerate kinase, glycosomal (Trypanosoma brucei brucei) (P07378 whole entry, looked up): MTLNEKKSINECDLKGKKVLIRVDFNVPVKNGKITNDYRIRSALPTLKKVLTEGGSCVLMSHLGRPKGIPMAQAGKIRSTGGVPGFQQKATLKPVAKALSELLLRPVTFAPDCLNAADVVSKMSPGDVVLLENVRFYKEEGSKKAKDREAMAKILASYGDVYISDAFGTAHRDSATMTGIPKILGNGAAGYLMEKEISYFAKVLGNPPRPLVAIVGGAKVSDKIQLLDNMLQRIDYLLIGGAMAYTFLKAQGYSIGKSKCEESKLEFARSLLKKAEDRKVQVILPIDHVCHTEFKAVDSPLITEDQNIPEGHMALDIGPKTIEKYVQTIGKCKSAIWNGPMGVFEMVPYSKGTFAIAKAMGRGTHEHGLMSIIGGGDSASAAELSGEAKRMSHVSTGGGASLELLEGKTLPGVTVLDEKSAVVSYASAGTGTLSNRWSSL

Assay [10] deals with phosphoglycerate mutase (Leishmania major) (UniProt Q4Q090). In words: qHTS Validation Assay to Find Inhibitors of Phosphoglycerate Mutase (AID 504548).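 Also: end-point luminescence from Kinase-GloPlus after the PGAM reaction; series mostly up to about 58 µM; % is scaled to controls: 0 for no effect and ±100 for the full control effect.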 The note with it: Potency: inhibition qHTS. Put shortly: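 L. major PGAM (1.25nM final) was added to substrate buffer and pinned compound, incubated 45 minutes at room temperature, then Kinase-GloPlus added; luminescence read after 10 minutes. Buffer: 100 mM TEA pH 7.6, 5 mM MgCl2, 0.01% Tween-20.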
Sequence of phosphoglycerate mutase (Leishmania major) (Q4Q090 1-553): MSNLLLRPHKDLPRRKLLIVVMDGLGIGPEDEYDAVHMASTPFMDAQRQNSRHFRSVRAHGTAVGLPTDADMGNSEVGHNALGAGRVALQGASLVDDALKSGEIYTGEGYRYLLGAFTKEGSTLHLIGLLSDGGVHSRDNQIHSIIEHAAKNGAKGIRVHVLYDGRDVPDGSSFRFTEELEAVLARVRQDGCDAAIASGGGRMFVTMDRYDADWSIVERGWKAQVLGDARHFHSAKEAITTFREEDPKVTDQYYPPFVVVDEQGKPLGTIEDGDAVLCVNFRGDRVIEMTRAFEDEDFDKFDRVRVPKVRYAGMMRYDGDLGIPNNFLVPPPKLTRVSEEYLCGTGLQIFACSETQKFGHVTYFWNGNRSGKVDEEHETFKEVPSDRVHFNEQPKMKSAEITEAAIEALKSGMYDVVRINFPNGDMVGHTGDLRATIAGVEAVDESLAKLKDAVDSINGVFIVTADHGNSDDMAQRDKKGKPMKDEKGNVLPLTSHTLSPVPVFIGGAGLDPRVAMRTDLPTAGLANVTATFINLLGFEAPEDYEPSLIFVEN

In assay [11] the target is Ubiquitin carboxyl-terminal hydrolase 1 (Homo sapiens) (UniProt O94782). In words: Inhibitors of USP1/UAF1: Pilot qHTS (AID 504865). Also: nearly all actives have a fitted effect of over 35% in size. Also: potency is read from the fitted curve at half-maximal effect. Put shortly:
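Enzyme-free wells gave the negative control, while test wells held 1nM USP1/UAF1 preincubated with compound for 15 min at room temperature. Ub-Rho at 150nM final started the reaction, and fluorescence at 480/540 nm was recorded kinetically.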

Assay [12] is described as follows: qHTS for Inhibitors of ATXN expression: Validation (AID 588378). Also: series mostly up to about 57 µM; % is scaled to controls: 0 for no effect and ±100 for the full control effect; nearly all actives have a fitted effect of over 75% in size. The essentials: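 After a 2 h attachment and 24 h compound incubation, HEK293-ATXN2-FFLuc wells are read for fluorescence at 405 nm excitation/525 nm emission as a viability measure, then for Bright-Glo luminescence reflecting ATXN2 expression.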
Assay [13] is described as follows: Validation screen for small molecules that induce genotoxicity in human embryonic kidney (HEK293T) cells expressing luciferase-tagged ELG1 (AID 493106). Also: 0% is about no effect. The essentials:
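Luminescence from an ELG1-luciferase fusion serves as the read-out, rising when genetic stress elevates ELG1 protein. HEK293T reporter cells (2,000 per well) received 23 nL compound, incubated 16 hr at 37 °C, then ONE-Glo for 30 min at room temperature.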

Assay [14] addresses ATPase family AAA domain-containing protein 5 (Homo sapiens) (UniProt Q96QE3). In words: Validation screen for small molecules that inhibit ELG1-dependent DNA repair in human embryonic kidney (HEK293T) cells expressing luciferase-tagged ELG1 (AID 493107).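 Also: cells co-treated with the DNA-damaging agent 5-fluorouridine alongside compound; series mostly up to about 46 µM; % is scaled to controls: 0 for no effect and ±100 for the full control effect; inhibitors lower the ELG1-luciferase luminescence signal; nearly all actives have a fitted effect of over 70% in size.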 The essentials:
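Luminescence from ONE-Glo, developed 30 min at room temperature, served as read-out of ELG1-luciferase levels. Beforehand, reporter HEK293T cells received 5-fluorouridine plus test compound for 16 hr at 37 °C.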

Assay [15] in a line: qHTS for Inhibitors of Cell Surface uPA Generation: Validation Assay (AID 493164). Also: 0% is about no effect. The essentials:
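RAW 264.7 cells (4000/well) were plated overnight, then exposed for 18 h at 37 C, 5% CO2 to compounds in a 7-point 1:5 titration (2.45 nM–38.3 uM final). Intracellular ATP was read by ATP-Lite luminescence.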

The nature of assay [16]: Validation screen for small molecules that induce DNA re-replication in SW480 colon adenocarcinoma cells (AID 504364). Also: 0% is about no effect. Put shortly: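 250 cells/well; compound pinned in; 48 hr, 37 C, 5% CO2; Hoechst added, 40 min; nuclear fluorescence imaged, 405 ex / 500-530 em; re-replication scored as increase in high-intensity nuclei.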
Assay [17] can be described thus: qHTS for Inhibitors of ATXN expression: Validation of Cytotoxic Assay (AID 588349). Also: % is scaled to controls: 0 for no effect and ±100 for the full control effect. Put shortly:
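Read-out: ATP-based luminescence (CellTiter Glo) reflecting viability of HEK293 cells after 72 hr incubation at 37 degrees C with a concentration series of each compound.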

A short description of assay [18]: Nrf2 qHTS screen for inhibitors: Validation (AID 493153; active = well fitted inhibition curve with a large enough effect in the main read-out, with a control signal flat, not every such curve was filed as active; also: potency is read from the fitted curve at half-maximal effect). Conditions: Potency: luciferase luminescence; viability change: measured here: cytotoxicity max response. The essentials: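 Luminescence from an ARE-firefly luciferase reporter in A549 cells gives Nrf2 inhibition; an earlier CellTiter-Fluor fluorescent read flags cytotoxicity. Cells in 5% FBS OPTI-MEM received compound dilution series for 18-24 h at 37°C.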

Sequence of Transient receptor potential cation channel subfamily V member 1 (Homo sapiens) (Q8NER1 whole entry, looked up): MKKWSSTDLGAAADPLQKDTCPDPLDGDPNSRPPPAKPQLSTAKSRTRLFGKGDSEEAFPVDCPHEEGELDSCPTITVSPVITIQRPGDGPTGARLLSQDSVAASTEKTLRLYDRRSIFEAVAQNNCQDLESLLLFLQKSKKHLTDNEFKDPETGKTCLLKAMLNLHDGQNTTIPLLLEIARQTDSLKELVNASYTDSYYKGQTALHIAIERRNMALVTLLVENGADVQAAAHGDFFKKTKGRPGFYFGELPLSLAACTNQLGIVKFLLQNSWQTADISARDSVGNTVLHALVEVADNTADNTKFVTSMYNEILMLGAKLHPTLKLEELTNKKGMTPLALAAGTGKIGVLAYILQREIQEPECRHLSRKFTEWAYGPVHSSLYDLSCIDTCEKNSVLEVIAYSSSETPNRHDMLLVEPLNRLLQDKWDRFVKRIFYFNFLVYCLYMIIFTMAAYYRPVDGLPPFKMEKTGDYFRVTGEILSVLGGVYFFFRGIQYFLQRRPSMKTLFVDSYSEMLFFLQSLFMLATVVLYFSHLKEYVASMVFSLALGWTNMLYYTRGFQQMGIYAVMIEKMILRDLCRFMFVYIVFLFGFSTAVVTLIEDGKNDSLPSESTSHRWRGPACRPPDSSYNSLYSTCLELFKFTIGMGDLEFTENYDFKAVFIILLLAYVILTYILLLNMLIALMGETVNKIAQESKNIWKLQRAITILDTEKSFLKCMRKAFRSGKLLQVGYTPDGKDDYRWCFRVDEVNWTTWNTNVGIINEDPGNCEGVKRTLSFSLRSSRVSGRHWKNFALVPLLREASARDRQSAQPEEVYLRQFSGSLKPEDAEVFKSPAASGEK
Sequence of Ubiquitin carboxyl-terminal hydrolase 1 (Homo sapiens) (O94782 whole entry, looked up): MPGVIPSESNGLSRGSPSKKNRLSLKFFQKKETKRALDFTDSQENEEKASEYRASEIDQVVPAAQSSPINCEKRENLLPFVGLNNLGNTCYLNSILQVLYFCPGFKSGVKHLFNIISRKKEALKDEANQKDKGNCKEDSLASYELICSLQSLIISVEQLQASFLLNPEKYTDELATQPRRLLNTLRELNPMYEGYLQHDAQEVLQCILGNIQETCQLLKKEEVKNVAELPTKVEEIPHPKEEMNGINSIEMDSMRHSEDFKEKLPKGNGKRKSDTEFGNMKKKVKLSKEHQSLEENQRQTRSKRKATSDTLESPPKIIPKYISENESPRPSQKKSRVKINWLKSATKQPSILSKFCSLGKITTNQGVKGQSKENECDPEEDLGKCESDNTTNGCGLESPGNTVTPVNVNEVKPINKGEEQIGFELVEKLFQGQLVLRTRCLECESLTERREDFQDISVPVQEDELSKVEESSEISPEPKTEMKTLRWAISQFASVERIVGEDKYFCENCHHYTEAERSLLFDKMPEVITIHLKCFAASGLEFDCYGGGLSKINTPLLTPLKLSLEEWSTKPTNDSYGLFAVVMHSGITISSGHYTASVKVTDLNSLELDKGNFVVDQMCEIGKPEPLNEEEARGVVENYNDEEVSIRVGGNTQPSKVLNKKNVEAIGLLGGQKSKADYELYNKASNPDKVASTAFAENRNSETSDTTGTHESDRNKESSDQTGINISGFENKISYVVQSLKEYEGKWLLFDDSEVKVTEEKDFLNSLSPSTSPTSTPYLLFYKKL
Sequence of Thyrotropin receptor (Homo sapiens) (P16473 whole entry, looked up): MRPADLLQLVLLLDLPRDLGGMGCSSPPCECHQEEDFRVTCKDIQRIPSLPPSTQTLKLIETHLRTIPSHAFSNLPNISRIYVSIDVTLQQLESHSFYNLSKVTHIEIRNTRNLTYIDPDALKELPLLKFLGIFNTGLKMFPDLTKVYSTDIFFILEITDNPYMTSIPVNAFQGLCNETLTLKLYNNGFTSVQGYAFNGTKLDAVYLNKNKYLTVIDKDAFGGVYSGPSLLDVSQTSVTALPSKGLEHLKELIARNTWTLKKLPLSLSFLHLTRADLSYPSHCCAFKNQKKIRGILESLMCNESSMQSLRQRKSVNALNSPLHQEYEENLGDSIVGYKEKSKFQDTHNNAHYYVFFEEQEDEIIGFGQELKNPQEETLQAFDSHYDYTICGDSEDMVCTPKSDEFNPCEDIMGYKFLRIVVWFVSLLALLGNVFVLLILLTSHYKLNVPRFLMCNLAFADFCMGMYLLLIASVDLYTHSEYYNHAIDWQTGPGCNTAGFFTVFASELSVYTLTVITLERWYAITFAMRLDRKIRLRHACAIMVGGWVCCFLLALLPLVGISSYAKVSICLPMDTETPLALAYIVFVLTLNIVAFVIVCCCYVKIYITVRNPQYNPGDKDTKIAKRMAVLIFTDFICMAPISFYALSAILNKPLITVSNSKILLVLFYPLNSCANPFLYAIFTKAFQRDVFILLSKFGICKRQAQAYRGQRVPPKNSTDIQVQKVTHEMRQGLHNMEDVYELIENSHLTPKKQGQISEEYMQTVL
Sequence of Galactokinase (Homo sapiens) (P51570 whole entry, looked up): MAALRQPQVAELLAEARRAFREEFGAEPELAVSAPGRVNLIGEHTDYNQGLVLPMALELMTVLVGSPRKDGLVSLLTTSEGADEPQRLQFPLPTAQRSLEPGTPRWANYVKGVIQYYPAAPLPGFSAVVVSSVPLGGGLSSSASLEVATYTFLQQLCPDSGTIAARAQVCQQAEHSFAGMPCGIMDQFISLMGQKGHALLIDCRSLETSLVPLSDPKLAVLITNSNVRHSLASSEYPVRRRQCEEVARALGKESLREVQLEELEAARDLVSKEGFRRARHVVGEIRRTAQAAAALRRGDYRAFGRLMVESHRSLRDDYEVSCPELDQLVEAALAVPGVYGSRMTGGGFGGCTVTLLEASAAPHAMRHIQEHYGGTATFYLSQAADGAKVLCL

`CCn1c(=O)[nH]c2cc(Cl)c(Cl)cc21`: the result in assay [1] and in [2] was inactive. The Potency result in assay [3], in [4], in [5], in assay [7], in assay [8] and in assay [9] was “inactive” throughout. The Potency result in assay [10], in assay [11] and in assay [12] was “inactive” each time. In [6], the activation was 1.69% (inactive).

Take `[N-]=[N+]=Nc1ccc(C(=O)CSC[C@H](NC(=O)CC[C@H](N)C(=O)O)C(=O)NCC(=O)O)cc1`: the outcome in assay [1], in assay [2] and in [15] was inactive. For the same compound, the Potency entry in [3], in [5], in assay [13], in assay [14], in [16] and in [10] was “inactive” each time. In addition, the Potency entry in assay [17] and in assay [12] was “inactive” in each case. The activation in assay [6] is 1.12% (inactive). The Potency in [8] was 23.9 µM (active); in assay [11], 35.5 µM (active).

Regarding `O=C1C2C=CC=CC2=NC(=S)N1CCN1CCC(=C(c2ccc(F)cc2)c2ccc(F)cc2)CC1` (stereo not drawn), the outcome in assay [1], in assay [2] and in assay [15] was inactive. In addition, the Potency result in assay [3], in assay [4], in [13], in assay [14], in assay [18] and in assay [7] was “inactive” in each case. Moreover, the Potency result in [16], in [8], in assay [10], in assay [11], in [17] and in assay [12] was “inactive” each time. Besides, the activation in [6] was -4.38% (inactive). The viability change in assay [18] amounted to 6.28%.

Consider `Cc1cccc(C(=O)NCN2CCN(c3ccccc3C#N)CC2)c1`, for which the result in assay [1], in assay [2] and in assay [15] was inactive. In addition, the Potency result in assay [3], in [4], in assay [13], in assay [7], in assay [16] and in [8] was “inactive” in each case. Further, the Potency result in assay [9], in assay [10], in [11], in assay [17] and in assay [12] was “inactive” in each case. Besides, the activation in [6] is 0.562% (inactive).

In the case of `Nc1ncnc2c1ncn2C1CCCC1`, the result in assay [1] and in assay [2] was inactive. Moreover, the Potency result in [3], in assay [4], in assay [5], in assay [14], in assay [18] and in assay [7] was “inactive” in each case. In addition, the Potency result in assay [16], in [8], in assay [9], in [10], in assay [11] and in assay [17] was “inactive” throughout. The Potency result in assay [12] is “inactive”. In [6], the activation was 1.12% (inactive). Besides, the viability change in [18] is 4.78%.

Regarding `NC(N)=[N+]1CCc2ccccc2C1`, the outcome in assay [1], in assay [2] and in assay [15] was inactive. Further, the Potency entry in [3], in assay [5], in [13], in assay [7], in assay [16] and in assay [8] was “inactive” in each case. For the same compound, the Potency entry in assay [9], in assay [10], in [11], in [17] and in assay [12] was “inactive” in each case. In assay [6], the activation is -0.125% (inactive). In assay [18], the Potency was 16.4 µM (active). Further, the viability change in [18] amounted to 6.22%.

Turning to `C[C@H](NC(=O)/C(C#N)=C/c1ccc(O)c(O)c1)c1ccccc1`, the outcome in assay [1], in assay [2] and in assay [15] was inactive. In addition, the Potency entry in [3], in assay [4], in assay [13], in [14], in assay [18] and in assay [7] was “inactive” throughout. For the same compound, the Potency result in assay [8], in [9], in assay [10] and in assay [11] was “inactive” in each case. Moreover, the activation in assay [6] was -3.19% (inactive). Also, the viability change in assay [18] was -7.12%.

For the compound `Nc1ccc(-c2nc3ccc(-c4nc5ccc(N)cc5[nH]4)cc3[nH]2)cc1`, the result in assay [1] and in [2] was inactive. The Potency result in [3], in assay [4], in [5], in assay [18], in assay [7] and in assay [16] was “inactive” throughout. Further, the Potency result in assay [8], in assay [9], in [10], in [17] and in assay [12] was “inactive” throughout. Also, in assay [6], the activation is 1% (inactive). Besides, the viability change in [18] is -10.2%. In addition, the Potency in assay [11] is 50.1 µM (active).

The values above are taken from PubChem BioAssay (NCATS).
